Screening data (PubChem)
Marburg entry inh: inhibitors of Marburg virus binding or cell entry. actives 1.8% (n = 300,000). Potency, µM (series often up to 37.8 µM), inactives show top-dose activity change, negative = inhibition, usual class: inhibitors. AID 540276. Marburg virus pseudotyped entry inhibition, cell reporter; calls by dose curve; tested in HEK293 cells; also: potency is read from the fitted curve at half-maximal effect
HCMV antiviral: human cytomegalovirus inhibition. actives 4.5% (n = 410,000). HFF cells, HCMV-luciferase reporter, 72 h; hits give low values. AID 1259415. activity change, negative = inhibition, % at 57.5 µM; in the data active = activity change below about -60%; inconclusive = no clear call, values can overlap the other calls; inactive = above about -39%
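Two compound doses tested in HFFs infected with HCMV-luciferase, MOI 1 PFU/cell, 72 h at 37C. Lysate luminescence read with OneGlo; data normalized against buffer-only and 10uM Salinomycin inhibitor controls.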
FMDV antiviral: foot and mouth disease virus antiviral activity; actives 1.2% (n = 410,000); AID 1159524; Potency, µM (highest dose often 57.9 µM), for inactives: at the highest dose activity change, negative = inhibition, actives largely listed as inhibitors; FMDV antiviral cell-based qHTS; calls by dose curve; tested in HEK293T cells; also: read-out not given here; potency is read from the fitted curve at half-maximal effect; nearly all actives have a fitted effect of over 45% in size
LASV entry inh: blocks Lassa virus binding to or entry into cells. Lassa virus pseudotype entry inhibition, cell reporter. Potency, µM (highest dose often 37.9 µM), for inactives: at the top dose activity change, negative = inhibition, actives largely listed as inhibitors. actives 1.2% (n = 300,000). AID 540256; calls by dose curve; tested in HEK293 cells; also: potency is read from the fitted curve at half-maximal effect; nearly all actives have a fitted effect of over 50% in size
Giardia FBPA inh: blocks Giardia fructose-bisphosphate aldolase activity; Potency, µM (top dose mostly 59.6 µM), for the others: at the highest dose activity, negative = inhibition, usual class: inhibitors; actives 0.71% (n = 290,000); purified Giardia FBPA; A8B2U2; also: potency is read from the fitted curve at half-maximal effect; nearly all actives have a fitted effect of over 55% in size
Target sequence (A8B2U2 whole entry, looked up): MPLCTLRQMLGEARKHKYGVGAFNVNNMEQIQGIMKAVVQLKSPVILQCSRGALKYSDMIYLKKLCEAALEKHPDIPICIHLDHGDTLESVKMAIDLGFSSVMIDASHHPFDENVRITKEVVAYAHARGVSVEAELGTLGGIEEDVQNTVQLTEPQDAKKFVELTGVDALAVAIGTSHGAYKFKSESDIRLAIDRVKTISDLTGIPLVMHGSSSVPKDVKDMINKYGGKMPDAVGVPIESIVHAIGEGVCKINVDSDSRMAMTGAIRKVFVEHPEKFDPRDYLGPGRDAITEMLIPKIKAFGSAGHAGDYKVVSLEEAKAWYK
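40 nM FBPA preincubated 10 min at RT with compound (up to 57.5 uM final), then substrate plus GAPDH/TPI/NAD/arsenate coupling and diaphorase/resazurin added. Fluorescence read after 20 min at RT, 525/598 nm.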
HCV inh: inhibitors of hepatitis C virus infection; Potency, µM (top dose mostly 41.8 µM), without a hit: at the top dose activity change, negative = inhibition, hits mostly inhibitors; AID 651820; actives 3.4% (n = 340,000); Huh7.5.1 HCVcc-Cre infection, luciferase reporter, 44 h; also: potency is read from the fitted curve at half-maximal effect
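Infectious HCVcc-Cre (~0.5 moi) was added to cells just after compound, with cells seeded 4 h earlier at 1,000 per well. Luciferase activity after 44 h culture reported infection; substrate was incubated 15 min at room temperature before reading.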
* marks the source's active call; other numbers are inactive results; ? = inconclusive; . = no result given; [ ] = remark or other dose. In the library only some 8.3% were active in any assay of this set; here they are far more common. Unless noted, calls follow the shape of the dose curve; as a rule, active = well fitted curve in the direction sought with a large enough effect; inconclusive = small, poorly fitted or top-dose-only effect, or another doubt; inactive = no such curve, though single readings can be large; an effect the other way counts as inactive or inconclusive. % is scaled to controls: 0 for no effect and ±100 for the full control effect.

SMILES | Marburg entry inh | HCMV antiviral | FMDV antiviral | LASV entry inh | Giardia FBPA inh | HCV inh
Cc1cnc(-n2ncc(C(=O)NCC(C)(C)N3CCOCC3)c2C)nc1-c1cccs1 | . | . | -2% | . | . | .
COc1cc(C(=O)NC(c2ccc(Cl)cc2)c2cc(Cl)c3cccnc3c2O)cc(OC)c1OC (centres undefined) | . | -2 | -22% | ? | . | .
CCc1cc(-c2oncc2-c2ccc(OC)cc2)c(O)cc1OC | . | . | . | . | -23% | .
c1coc(-c2ccccc2CN2CCOc3ccc(CN4CCOCC4)cc3C2)c1 | . | . | 0% | . | . | .
O=c1[nH]c(=O)n(C2OC(CO)C(O)C2O)cc1F (centres undefined) | ? | . | 5% | 2µM* | . | ?
CN1CCN(c2ccc(-c3ccc4ccccc4n3)cc2)CC1 | ? | -92* | 1.8µM* | ? | -1% | 16µM*
COC(=O)c1ccc(C(=O)NCC2Cc3cc(F)cc(-c4cncnc4)c3O2)cc1 (centres undefined) | . | . | 1% | . | . | .
O=C(COC(=O)/C=C/c1ccc(OC(F)F)cc1)NCc1cccs1 | 9% | -64* | -7% | ? | -1% | 11%
COc1ccc(NC(=O)CSc2nc(-c3ccc(OC)cc3)cc(=O)[nH]2)cc1 | 5%[46.1 µM] | 34 | 15% | 13%[46.1 µM] | . | .
O=C(COc1ccc2ccccc2c1Br)N1CCCCC1 | . | . | 54% | . | . | 5%
COC(=O)c1c(C)nn(-c2ccc(OC(F)(F)F)cc2)c1-c1snnc1C | ? | -20 | 35µM* | ? | -3% | -11%
COc1ccc(OC)c(NC(=O)CC(=O)Nc2ccc3nc4n(c(=O)c3c2)CCCCC4)c1 | -4%[46.1 µM] | -18 | -23% | -1%[46.1 µM] | . | .
CCN(CC)S(=O)(=O)c1ccc(C(=O)NCCSc2c(-c3ccc(OC)cc3)[nH]c3ccccc23)cc1 | ? | -23 | -3% | ? | . | .
O=C(NCCN1CCOCC1)C1(C(F)(F)F)C/C(=C/CCO)CCCO1 (centres undefined) | . | . | . | . | -1% | .
CC(C)c1ccc(Nc2nc3ccc(C(=O)c4ccccc4)cc3n3cnnc23)cc1 | . | ? | -3% | ? | . | .
Cc1ccc(-c2ccnc(-n3ncc(C(=O)N(C)CC4CCCN(C)C4)c3C)n2)o1 (centres undefined) | . | . | 0% | . | . | .
C/C(=N\NC(=O)c1ccc(F)cc1)c1ccccn1 | . | -98* | -30% | . | ? | 2.5µM*
Cc1cccc(C)c1NC(=O)CNC(=O)C12CC3CC(CC(O)(C3)C1)C2 | ? | -73* | -12% | 0% | . | 30%
CCCCCCCCCCCCCCCCOC[C@@H](O)COP(=O)([O-])OCC[N+](C)(C)C | . | . | -11%[6.7 µM] | . | 0% | .
Cc1cc(Br)c2[nH]c3c(c2c1)CCCC3=O | -8%[46.1 µM] | -8 | -1% | -1% | 0% | 10µM*
O=C(CCl)N(C/C=C/c1ccccc1)c1ccc2c(c1)OCCO2 | 17%[46.1 µM] | 58 | 25µM* | ? | -29% | 2.2µM*
O=c1n(-c2ccccc2)c(=O)n2n1CC[C@@H]1C(=NOC[C@@H](O)COCc3ccco3)[C@H]3O[C@H]3[C@@H](O)[C@H]12 | -23%[14.2 µM] | . | . | . | . | .
CCOc1ccc(N(C)S(=O)(=O)c2cc(-c3cc(C)no3)ccc2C)cc1 | . | 0 | 20µM* | . | -5% | ?
Cc1cccc(Nc2c3c(nc4ccccc24)CCC3)c1 | 11µM* | -34 | ? | ? | -2% | ?
CN(NC(=O)C(C)(C)C)c1nc(-c2ccccc2)nnc1C(F)(F)F | 10% | -63* | -11% | 10% | 4% | 16%
SMILES | Marburg entry inh | HCMV antiviral | FMDV antiviral | LASV entry inh | Giardia FBPA inh | HCV inh
COc1ccc(C(CCN2CCOCC2)c2c(OC)cc(OC)c3c(-c4ccccc4)cc(=O)oc23)cc1 (centres undefined) | . | -27 | 39% | . | -2% | 32µM*
CNC(=O)C1(C)C=CCN1C(=O)OC (centres undefined) | . | . | . | . | 4% | .
COc1ccc(-c2nc(C#N)c(NCc3ccc(F)cc3)o2)cc1OC | 0% | 25 | ? | -1% | 0% | 3.5µM*
O=C(NCc1ccc(Cl)cc1)c1ccc(-c2ccccc2C(F)(F)F)o1 | 11% | 32 | -19% | 5.2µM* | -4% | -4%[8.37 µM]
CCC(C(=O)Nc1cc(C)ccc1C)n1c(=O)c(C(F)(F)F)nc2ccccc21 (centres undefined) | . | -2 | -4% | 26%[46.1 µM] | . | .
O=C(C1CCC(Cn2c(=S)[nH]c3ccccc3c2=O)CC1)N1CCN(c2ccccc2)CC1 (centres undefined) | ? | ? | -16% | 4% | . | 10µM*
CCOC(=O)C1(CCOc2ccccc2)CCN(Cc2ccc(OC)cc2)CC1 | . | -32 | ? | . | . | 13µM*
Cc1cc(Br)cc(/C=N/NC(=O)c2ccc3c(c2)OCO3)c1O | . | -103* | 53% | . | 9% | ?
COc1ccc(CCNc2nc(-c3cccnc3)nc3ccccc23)cc1OC | 8.9µM* | 4 | -20% | ? | 5% | 10µM*
CC1(C)N=C(N)N=C(N)N1c1ccc(OCCCOc2ccccc2)c(Cl)c1 | . | -100* | ? | . | -1% | ?
COc1nc(Cl)cn(-c2ccc(C)cc2)c1=O | 30% | -27 | -4% | -2% | 0% | 15%
COc1ccc(C(=O)NCCS(=O)(=O)NCCc2ccccc2)cc1 | -1%[46.1 µM] | 50 | 40% | 19% | . | -3%
CCOC(=O)[C@@H]1[C@H]2COc3cc(OC)ccc3[C@@H]2N2C(=O)N(c3ccc(OC)cc3)C(=O)[C@]12C | . | -15 | -15% | . | -5% | 5%
O=C(Cc1cscn1)N1CCOc2ccc(CN3CCN(c4ccccn4)CC3)cc2C1 | . | . | -5% | . | . | .
COc1ccc(CN(C)CC(=O)Nc2c(C)cccc2C)c(OC)c1 | 15%[46.1 µM] | 20 | 0% | 2% | 6% | ?
Cc1cn(C2CC3OCC(NC(=O)C4CCCN4C(=O)OC(C)(C)C)C3O2)c(=O)[nH]c1=O (centres undefined) | . | . | . | . | 4% | .
COc1ccc2[nH]c3c(=O)n(/N=C/[C@H]4C(C)C=C(C)CC4C)c(=O)[nH]c3c2c1 (some centres undefined) | -31% | -80* | ? | -4% | -12% | ?
COc1ccc(-c2cn3c(n2)sc2cc(C(=O)NCCC4=CCCCC4)ccc23)cc1 | . | . | 0% | -14%[46.1 µM] | . | .
CCc1ccc(C2c3c(oc4ccc(F)cc4c3=O)C(=O)N2c2nc(C)c(C(=O)OC)s2)cc1 (centres undefined) | 16%[46.1 µM] | -5 | -8% | -2%[46.1 µM] | . | .
CCOC(=O)c1c(NC(=O)CN2CCN(C)CC2)sc(C(=O)Nc2ccccc2)c1C | ? | -8 | 17% | -23% | -1% | 6.3µM*
Fc1ccc(Oc2nccc(-c3ccc(Cl)cc3)n2)cc1 | 21%[46.1 µM] | -26 | 6% | ? | -2% | -12%
COc1ccc(CN(C)Cc2nc(Cc3cccc(F)c3)no2)c2cccnc12 | ? | -82* | 10µM* | ? | -3% | 10µM*
NC(=S)n1[nH]c(-c2ccc([N+](=O)[O-])cc2)c(N=Nc2cccc([N+](=O)[O-])c2)c1=O | ? | -72* | ? | ? | 7% | 10µM*
O=C(Nc1ccc(S(=O)(=O)N2CCCc3ccccc32)cc1)C1CCCO1 (centres undefined) | -3% | 24 | ? | -17% | -1% | -7%
COc1ccc(C2=Nn3c(nnc3-c3ccc(OC)cc3OC)SC2)c(OC)c1 | . | . | . | . | 1% | .
CCOC(=O)c1c(NC(=O)CN2CCN(S(=O)(=O)c3cc(Cl)ccc3Cl)CC2)sc(C(=O)N(C)C)c1C | . | -90* | ? | . | . | 11µM*
